Assay outcomes deposited in PubChem BioAssay by National Center for Advancing Translational Sciences (NCATS).
Only some compounds are listed: those with a hit (about 2.4% of all), similar ones and a draw of the others.
TDP1 inh – inhibitors of human tyrosyl-DNA phosphodiesterase TDP1; Q9NUW8; recombinant TDP1, AlphaScreen DNA substrate cleavage; Potency, µM (highest dose often 130 µM), for the others: at the highest dose activity change, negative = inhibition, most hits filed as inhibitors; actives 0.28% (n = 350,000); AID 485290; also: % is scaled to controls: 0 for no effect and ±100 for the full control effect; nearly all actives have a fitted effect of over 40% in size
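Recombinant human Tdp1 (E. coli-expressed, 1 nM final) preincubated with compounds 15 min at room temperature, then 5'-biotin/3'-phosphotyrosine-FITC DNA substrate (15 nM final) added for 5 min. AlphaScreen beads (10 ug/ml final) added 10 min; cleavage lowers signal.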
FEN1 inhibitor – inhibitors of human flap endonuclease 1; P39748; Recombinant FEN1 flap cleavage, fluorescence, 15 min; Potency, µM (highest dose often 114 µM), for the others: at the highest dose activity change, negative = inhibition, usual class: inhibitors; actives 0.35% (n = 390,000); AID 588795; also: % is scaled to controls: 0 for no effect and ±100 for the full control effect; nearly all actives have a fitted effect of over 65% in size
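FEN1 at 10 nM, compound pretreatment for 15 min (room temperature), 50 nM final substrate to initiate; endpoint reads at 0 and 15 min; DMSO-only plates used as vehicle background.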
Pol kappa inh – blocks human DNA polymerase kappa activity; Q9UBT6; purified Pol kappa, fluorescent DNA synthesis assay, 10 min; Potency, µM (series often up to 107 µM), without a hit: at the highest dose activity, negative = inhibition, most hits filed as inhibitors; actives 0.53% (n = 400,000); AID 588579; also: % is scaled to controls: 0 for no effect and ±100 for the full control effect
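First, compounds were pin-transferred onto 10 nM Pol kappa. After 15 min at room temperature, substrate was added to 50 nM final. Fluorescence was then measured kinetically at 0 and 10 min.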
Pol iota inh – blocks human DNA polymerase iota activity. Pol iota fluorescent replication assay, 10 min. Potency, µM (doses to about 115 µM), inactives show top-dose activity, negative = inhibition, usual class: inhibitors. actives 1% (n = 390,000). AID 588590
Target sequence (Q9UNA4 whole entry, looked up): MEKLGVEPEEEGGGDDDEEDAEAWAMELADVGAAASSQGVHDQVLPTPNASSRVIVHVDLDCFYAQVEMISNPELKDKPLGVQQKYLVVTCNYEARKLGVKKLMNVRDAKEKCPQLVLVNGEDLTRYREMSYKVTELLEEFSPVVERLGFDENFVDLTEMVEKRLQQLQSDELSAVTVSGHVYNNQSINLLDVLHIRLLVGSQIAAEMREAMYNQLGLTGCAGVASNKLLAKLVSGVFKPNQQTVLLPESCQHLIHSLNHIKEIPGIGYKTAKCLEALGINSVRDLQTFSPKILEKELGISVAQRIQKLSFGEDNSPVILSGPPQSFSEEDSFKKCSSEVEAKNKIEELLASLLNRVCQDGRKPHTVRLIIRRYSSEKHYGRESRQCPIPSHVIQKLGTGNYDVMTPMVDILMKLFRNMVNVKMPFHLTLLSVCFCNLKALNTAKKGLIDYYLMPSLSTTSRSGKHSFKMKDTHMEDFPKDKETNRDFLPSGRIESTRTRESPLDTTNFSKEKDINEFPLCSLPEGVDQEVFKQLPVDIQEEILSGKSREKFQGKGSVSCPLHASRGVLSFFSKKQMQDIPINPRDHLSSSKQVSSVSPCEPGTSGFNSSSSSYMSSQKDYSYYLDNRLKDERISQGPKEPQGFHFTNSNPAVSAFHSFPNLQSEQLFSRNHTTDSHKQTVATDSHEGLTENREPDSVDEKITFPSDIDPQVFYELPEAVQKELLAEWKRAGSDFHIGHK
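Pol iota at 10 nM preincubated 15 min with compounds at room temperature; reaction started with fluorescent substrate, 50 nM final. Fluorescence read kinetically at 0 and 10 min; buffer-only wells as negative control.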
Pol eta inh – DNA polymerase eta (human) inhibition | recombinant Pol eta, fluorescent DNA replication assay | actives 1.2% (n = 390,000) | Potency, µM (titrated, usually from 114 µM), without a hit: top-dose activity change, negative = inhibition, actives largely listed as inhibitors | Q9Y253; also: % is scaled to controls: 0 for no effect and ±100 for the full control effect
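Pol eta (10 nM) was preincubated with compounds for 15 min at room temperature, after which fluorescent replication substrate (50 nM final) was added to start the reaction. Fluorescence was read kinetically at 0 and 10 min.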
Pol beta inh – blocks human DNA polymerase beta activity; P06746; Pol beta primer extension/strand displacement, fluorescence kinetic; Potency, µM (top dose mostly 114 µM), for inactives: top-dose activity change, negative = inhibition, usual class: inhibitors; actives 1.3% (n = 340,000); also: % is scaled to controls: 0 for no effect and ±100 for the full control effect
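Human Pol beta at 10 nM; strand-displacement substrate 50 nM final. Compound exposure 15 min at room temperature before start, reaction 10 min at room temperature.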
An asterisk follows results filed as active; u = inconclusive; x = not tested or not shown; ! = not confirmed by another sample; [ ] = dose if it differs, or a comment. Calls follow the shape of the dose curve; as a rule, active = well fitted curve in the direction sought with a large enough effect; inconclusive = small, poorly fitted or top-dose-only effect, or another doubt; inactive = no such curve, though single readings can be large; an effect the other way counts as inactive or inconclusive. Potency is read from the fitted curve at half-maximal effect.

SMILES	TDP1 inh	FEN1 inhibitor	Pol kappa inh	Pol iota inh	Pol eta inh	Pol beta inh
NC(=O)CC(NC(=O)Cc1cccc2ccccc12)c1ccc(NC2CCN(Cc3ccccc3)CC2)c([N+](=O)[O-])c1 (stereo unspecified)	x	2%	-7%	-28%	-3%	50µM*
CCOc1ccc(Nc2cc(C)nc3nc(Cc4ccc(Cl)cc4)nn23)cc1	-12%	7%	-29%	79µM*	-20%	u
COC(=O)CSc1nc(-c2ccccc2)cc(-c2ccco2)c1C#N	-6%	-18%	-29%	38%	0%	28µM*
CCN(CC)c1ccc(/C=C/C2=C3C=CC=CC3NC=C2)cc1 (stereo unspecified)	x	16µM*	-20%	1.3µM*	x	x
CCOc1ccc(/C=C/c2nc(C#N)c(N(C)C)o2)cc1	0%	-1%	2%	8%	-13%	11%
N[C@H](C(=O)O)C1[C@H](C(=O)O)[C@H]1C(=O)O (stereo partly specified)	-9%[56.1 µM]	x	-7%[19.4 µM]	x	x	x
Cc1cc(C)n(-c2nc(NC(C)C)nc(NC(C)(C)C)n2)n1	0%	11%	-4%	28%	x	x
Cc1cc(C)nc(NS(=O)(=O)c2ccc(N=Cc3c(C)[nH]n(-c4ccccc4)c3=O)cc2)n1	5%	-2%	-3%	107%	-8%	-1%
CCc1ccc(OCC(=O)NNC(=O)Cc2cccs2)cc1	5%	5%	-18%	58%	u	20µM*
Cc1cccc(N2CC(C(=O)Nc3nnc(SCC(=O)N4CCOCC4)s3)CC2=O)c1 (stereo unspecified)	6%	12%	-27%	u	45µM*	28µM*
CCN(CC)C(=O)c1cc(-c2ccc(Cl)cc2)on1	4%	-1%	-10%	7%	-7%	-29%
O=C1c2ccccc2C(=O)c2[nH]c(=O)[nH]c21	x	u	u	14µM*	32µM*	50µM*
Cc1nc(N=Nc2ccc(C(=O)O)cc2)c(COP(=O)(O)O)c(C=O)c1O	14µM*	x	u	-5%[58.9 µM]	u	u
CC(C)(C)n1ncc2c(=O)n(Cc3ccc(SC(=O)O)cc3Cl)cnc21	x	-1%	-10%	-4%	x	x
Cn1c(SCC(=O)c2ccccc2)nnc1-c1ccncc1	-3%	1%	-12%	75%	-10%	-27%
COc1cc(C(CCN2CCCCC2)c2c(OC)cc(OC)c3c(-c4ccccc4)cc(=O)oc23)cc(OC)c1OC (stereo unspecified)	8%	5%	-9%	-10%	-19%	u
Cc1cc(C(=O)COC(=O)c2ccc([N+](=O)[O-])o2)c(C)n1CC1CCCO1 (stereo unspecified)	5%	u	-31%	u	-29%	u
Cc1ccc2cc(CN(Cc3ccc4c(c3)OCO4)Cc3nnnn3Cc3ccco3)c(=O)[nH]c2c1	4%	-7%	-4%	-8%	-16%	12%
O=S(=O)(c1cccc(Cl)c1)c1nnn2c1nc(NC1CCCCCC1)c1sccc12	5%	8%	12%	38%	0%	11%
COC(=O)CCC(=O)OC1(C)C(=O)C=C2C=C(CCCNC(=O)OC(C)(C)C)OC=C2C1=O (stereo unspecified)	4%	x	x	x	x	x
CCOC(=O)c1c(SCC(=O)Nc2nc3ccc(C)cc3s2)nc(=O)[nH]c1C	-5%	-17%	-12%[60.1 µM]	89µM*	-10%	u
O=C(Nc1ccc(F)c(Cl)c1)C1Cc2ccccc2CN1S(=O)(=O)c1ccc(F)cc1 (stereo unspecified)	6%	-16%	0%	-15%	x	-23%
COc1ccc(N2CCN(C(=O)c3ccc(NC(=O)C4=CSCCO4)cc3)CC2)cc1	6%	-7%	-23%	35µM*	-6%	-7%
CC1=C(C(=O)Nc2cccnc2)C(c2ccc(F)cc2)n2nc(SCc3ccccc3)nc2N1 (stereo unspecified)	3%	-3%	-7%	12%	-11%	-11%
C=C(C(=O)O)c1ccc2ccccc2c1	x	-18%	u	79µM*	x	x
SMILES	TDP1 inh	FEN1 inhibitor	Pol kappa inh	Pol iota inh	Pol eta inh	Pol beta inh
Cc1ccc(-c2nnn(CC(=O)Nc3ccc(S(=O)(=O)N4CCC(C)CC4)cc3)n2)cc1	3%	-18%	-40%	u	u	35µM*
COc1cc2c(cc1OC)-c1cc3ccc4c(c3c[n+]1CC2)OCO4	3%	u	-21%	14µM*	u	40µM*
CC(=O)N1c2ccc(S(=O)(=O)NCC3CCC(C(=O)Nc4cccc(C)c4C)CC3)cc2CC1C (stereo unspecified)	-5%	18%	-20%	u	-19%	22µM*
O=C(COc1ccccc1)Nc1nc(-c2cccnc2)cs1	-2%	-2%	-14%	-6%	u	x
O=C1C(c2ccccc2)=[N+]([O-])c2ccccc21	11%	u	-25%	8.9µM*	u	x
Cc1noc(C)c1-c1cc(Nc2ccc(F)cc2)ncn1	7%[56.1 µM]	x	-5%[60.1 µM]	x	x	x
COC(=O)CCC(=O)OC1(C)C(=O)C2=COC(c3ccc(OC)cc3)=CC2=C(Br)C1=O (stereo unspecified)	-6%	35µM*	25µM*	13µM*	10µM*	22µM*
COc1ccc(OC)c(/C=c2\sc3nc(-c4cccs4)nn3c2=O)c1	-3%	-8%	-11%	21%	u	u
COc1cc(/C=C/c2cncc(/C=C/c3cc(OC)c(OC)c(OC)c3)c2)cc(OC)c1OC	x	11%	-10%	-16%	x	x
COC(=O)N/N=C/c1ccc(OC(=O)/C=C/c2ccco2)cc1	x	12%	u	35µM*	u	11µM*
CCc1cccc(NC(=O)c2ccc(Cn3c(=O)[nH]c4ccsc4c3=O)cc2)c1	4%	-13%	1%	-7%	u	45µM*
COc1cccc(-n2cc(C(=O)OCc3ccc(Cl)cc3)c3ccccc3c2=O)c1	4%	-18%	u	-12%	-9%	18%
CN(C1=C(NC(=O)c2ccccc2)C(=O)c2ccccc2C1=O)C1CCS(=O)(=O)C1 (stereo unspecified)	3%	2%	6%[60.1 µM]	7.9µM*	79µM*	u
CCOc1ccc(NC(=O)c2cnc3sc(N4CCOCC4)nn3c2=O)cc1	7%	-5%	-7%	-22%	-19%	-23%
COc1ccccc1C(=O)Nc1ccc2c(c1)C(=O)NC2=O	x	-1%	-16%	12%	-13%	56µM*
CCc1ccc(-n2c(=O)c3c4c(sc3n(Cc3ccccc3C#N)c2=O)CCC4)cc1	2%	18%	-7%	12%	-14%	-2%
Oc1ccc(/C=N/N2CCCCC2)c(O)c1O	x	u	u	u	-20%	35µM*
Cc1ccc(Cn2c(=S)[nH]c3ccc(N4CCOCC4)cc3c2=O)o1	x	u	u	14µM*	-21%	6%
O=C(O)c1ccc(CSc2nc(-c3ccc(Cl)cc3)cc(C(F)(F)F)n2)cc1	-8%	1%	-13%	u	-7%	89µM*
COc1ccc(CNC(=O)C(Cc2ccccc2)NS(=O)(=O)c2ccc3c(c2)CCN3C(C)=O)cc1 (stereo unspecified)	0%	10%	0%	u	-9%	25µM*
Cc1cc(Cl)ccc1NNC(N)=S	4%	-4%	-7%	14µM*	-9%	10%
